A number with no mark means an inactive call.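 How the source made its calls, unless noted: active means cell viability at or below a set limit in both duplicate runs, the limit being the all-compound median minus 4 SD (cut at about 23% in these data, passing the limit was not always enough); inconclusive means no clear call, values can overlap the other calls; inactive means the rest.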 Inconclusive results are not listed.
Assay: doxorubicin toxicity protection in MRP-1 cells – H69AR cells, CellTiter-Glo, duplicate, MRP-1 activator project, pilot screen (AID 807;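 active means viability increase at or above a cutoff of the median across tested compounds plus 3 SD, cut at about 8.5% in these data, passing the limit was not always enough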;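 further: compound pretreatment 18-22 h then 72 h combined with doxorubicin; 0% = doxorubicin alone and 100% = vehicle without doxorubicin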)
Details: H69AR viability with doxorubicin, CellTiter-Glo luminescence; at 10 µM; stronger effect = higher value

SMILES	viability increase [%]
O=C(Cn1c(=O)[nH]c2ccsc2c1=O)NC1CCCCC1	0.65
Cc1cc(Nc2ccc(F)cc2Cl)n2nc(C)nc2n1	-0.59
COc1ccc(C)cc1NC(=O)CSc1nnc(-c2ccc(C)cc2)o1	1.15
c1ccc(OCCOCCSc2ncccn2)cc1	2.36
Fc1cc2nc(-c3ccncc3)[nH]c2cc1F	-1.54
Cc1cc(N)n2ncc(-c3cccc(Br)c3)c2n1	-6.91
COc1cccc(-c2cc(C(=O)Nn3cnnc3)c3ccccc3n2)c1	-3.9
CC(=O)C1C(c2ccc(O)cc2)NC(=O)NC1(O)C(F)(F)F (stereo not given)	-1.41
O=C(O)c1ccc(CSc2nnc(-c3ccco3)o2)cc1	0.19
CC1Cn2c(nnc2-c2cccc(N)c2)S1 (stereo not given)	-1.3
Cc1cccc(-n2c(Cc3cc(=O)[nH]c(=O)[nH]3)nnc2SC(C)C)c1	-1.84
COc1ccc(C2(O)CCN(C(=O)c3ccc4c(c3)OCO4)CC2)cc1	-0.75
O=C(Nc1cccc2c1CCCC2)c1ccc(Br)o1	-1.15
CCCNC(=O)NCCc1c(C)[nH]c2ccccc12	-3.16
CCCC(=O)NC(C)c1nc2ccccc2n1CC (stereo not given)	0.02
CCCN(CCC)S(=O)(=O)c1ccc(C(=O)NCc2ccc3c(c2)OCO3)cc1	-3.62
CCCNc1nc2c(c(=O)n(C)c(=O)n2C)n1Cc1ccc(F)cc1	-1.45
c1ccc(-c2ccccc2-n2cnnn2)cc1	-0.54
COc1cccc(-c2nc(CS(=O)CC(=O)O)c(C)o2)c1 (stereo not given)	-0.27
N=c1n(CCOc2ccccc2)c2ccccc2n1CCN1CCOCC1	-3.52

SMILES	viability increase [%]
COc1ccc(CCNc2ncnc3nc[nH]c23)cc1OC	-3.11
CCSc1sccc1C1C(C#N)=C(N)N(c2cccnc2)C2=C1C(=O)CC(C)(C)C2 (stereo not given)	-6.56
Cc1nc(CNS(=O)(=O)c2ccccc2F)cs1	-0.6
CC(=O)N(c1ccc(C)cc1)C1C=CS(=O)(=O)C1 (stereo not given)	-0.41
CCc1cccc(C)c1NC(=O)C1CCCO1 (stereo not given)	-3.29
Nc1nc2n(n1)C(c1ccccc1Cl)CC(c1ccc(F)cc1)N2 (stereo not given)	-0.54
N#Cc1ccc(N2CCN(C(=O)c3cccc(F)c3)CC2)c(F)c1	-2.03
CCn1ccc(C(=O)Nc2ccc(Cl)cn2)n1	-1.34
CCOC(=O)c1cn(-c2ccccc2)nc1-c1cccnc1	-3.34
CCOC(=O)c1c(C)n(C)c2ccc(OCC(O)CN(CC)CC)cc12 (stereo not given)	-4.23
O=C(NCCC1=CCCCC1)NC1CCCCC1	-0.3
CC(=O)Nc1ccc(-n2c(C)c(C(C)=O)c(C(C)=O)c2C)cc1	-2.3
COCCOC(=O)C1=C(C)NC2=C(C(=O)CC(C)(C)C2)C1c1ccc2c(c1)OCO2 (stereo not given)	-1.42
CCOc1ccccc1Nc1ncnc2c1cnn2-c1ccccc1	3.06
O=C1NCCCC1C(=O)N1CCN(C(=O)c2ccco2)CC1 (stereo not given)	-0.63
CCC(=O)NCCn1c(C)cc2ccccc21	-0.96
CCCCNC(=O)Nc1cc(C(=O)OC)ccc1C	0.11
CCOc1ccc(N=Cc2c(O)cc(C)oc2=O)cc1	-2.82
CC(C)C(NS(=O)(=O)c1ccc2c3c(cccc13)C(=O)N2)C(=O)O (stereo not given)	-0.28
Cc1ccc(NC(=O)c2cc(-c3cccc(O)c3)on2)cc1C	-0.54

Assay: viability of HCT116 without oncogenic beta-catenin – human colon tumor cells, pilot screen (AID 823);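 further: 0% = wells killed by 20 µM Hyamine and 100% = untreated DMSO cell wells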
Details: HCT116 beta-catenin knockout viability, CellTiter-Glo, 60 h; at 10 µM; stronger effect = lower value

SMILES	viability [%]
O=C(Cn1c(=O)[nH]c2ccsc2c1=O)NC1CCCCC1	94.9
Cc1cc(Nc2ccc(F)cc2Cl)n2nc(C)nc2n1	109
COc1ccc(C)cc1NC(=O)CSc1nnc(-c2ccc(C)cc2)o1	91.9
c1ccc(OCCOCCSc2ncccn2)cc1	101
Fc1cc2nc(-c3ccncc3)[nH]c2cc1F	109
Cc1cc(N)n2ncc(-c3cccc(Br)c3)c2n1	75.4
COc1cccc(-c2cc(C(=O)Nn3cnnc3)c3ccccc3n2)c1	92.5
CC(=O)C1C(c2ccc(O)cc2)NC(=O)NC1(O)C(F)(F)F (stereo not given)	102
O=C(O)c1ccc(CSc2nnc(-c3ccco3)o2)cc1	108
CC1Cn2c(nnc2-c2cccc(N)c2)S1 (stereo not given)	98.7
Cc1cccc(-n2c(Cc3cc(=O)[nH]c(=O)[nH]3)nnc2SC(C)C)c1	101
COc1ccc(C2(O)CCN(C(=O)c3ccc4c(c3)OCO4)CC2)cc1	106
O=C(Nc1cccc2c1CCCC2)c1ccc(Br)o1	79.6
CCCNC(=O)NCCc1c(C)[nH]c2ccccc12	99.8
CCCC(=O)NC(C)c1nc2ccccc2n1CC (stereo not given)	97
CCCN(CCC)S(=O)(=O)c1ccc(C(=O)NCc2ccc3c(c2)OCO3)cc1	94.5
CCCNc1nc2c(c(=O)n(C)c(=O)n2C)n1Cc1ccc(F)cc1	78.8
c1ccc(-c2ccccc2-n2cnnn2)cc1	97.3
COc1cccc(-c2nc(CS(=O)CC(=O)O)c(C)o2)c1 (stereo not given)	99.9
N=c1n(CCOc2ccccc2)c2ccccc2n1CCN1CCOCC1	82.5

SMILES	viability [%]
COc1ccc(CCNc2ncnc3nc[nH]c23)cc1OC	82.8
CCSc1sccc1C1C(C#N)=C(N)N(c2cccnc2)C2=C1C(=O)CC(C)(C)C2 (stereo not given)	92.1
Cc1nc(CNS(=O)(=O)c2ccccc2F)cs1	94.1
CC(=O)N(c1ccc(C)cc1)C1C=CS(=O)(=O)C1 (stereo not given)	101
CCc1cccc(C)c1NC(=O)C1CCCO1 (stereo not given)	87.3
Nc1nc2n(n1)C(c1ccccc1Cl)CC(c1ccc(F)cc1)N2 (stereo not given)	91.6
N#Cc1ccc(N2CCN(C(=O)c3cccc(F)c3)CC2)c(F)c1	98.4
CCn1ccc(C(=O)Nc2ccc(Cl)cn2)n1	93.6
CCOC(=O)c1cn(-c2ccccc2)nc1-c1cccnc1	106
CCOC(=O)c1c(C)n(C)c2ccc(OCC(O)CN(CC)CC)cc12 (stereo not given)	77.6
O=C(NCCC1=CCCCC1)NC1CCCCC1	87.2
CC(=O)Nc1ccc(-n2c(C)c(C(C)=O)c(C(C)=O)c2C)cc1	102
COCCOC(=O)C1=C(C)NC2=C(C(=O)CC(C)(C)C2)C1c1ccc2c(c1)OCO2 (stereo not given)	92.9
CCOc1ccccc1Nc1ncnc2c1cnn2-c1ccccc1	93.6
O=C1NCCCC1C(=O)N1CCN(C(=O)c2ccco2)CC1 (stereo not given)	106
CCC(=O)NCCn1c(C)cc2ccccc21	104
CCCCNC(=O)Nc1cc(C(=O)OC)ccc1C	85.2
CCOc1ccc(N=Cc2c(O)cc(C)oc2=O)cc1	107
CC(C)C(NS(=O)(=O)c1ccc2c3c(cccc13)C(=O)N2)C(=O)O (stereo not given)	97
Cc1ccc(NC(=O)c2cc(-c3cccc(O)c3)on2)cc1C	92.1

Source: PubChem BioAssay
